TIM10 inh = inhibits growth of TIM10 yeast strain; S. cerevisiae TIM10 strain growth, BacTiter-Glo luminescence, 24 h; inhibition, % at 10 µM; actives 1.4% (n = 330,000);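 active = inhibition of 40% or more at the single tested concentration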;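 note: wild-type TIM10 isogenic control strain grown at permissive 25 °C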
PfHsp90 yeast 2 = reduces growth (ATP signal) of yeast expressing P. falciparum Hsp90 | actives 0.32% (n = 310,000) | inhibition, % at 9.4 µM | AID 504621 | S. cerevisiae expressing PfHsp90, BacTiter-Glo ATP, 48 h; yeast lacking PDR1 and PDR3 efflux regulators;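 active = every replicate shows inhibition above about 80%, whatever the replicate mean, limit read from the data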
tim10-1 inh = growth inhibitors of tim10-1 mutant yeast; S. cerevisiae tim10-1 ts strain growth, BacTiter-Glo, 24 h; inhibition, % at 20 µM; actives 2.2% (n = 330,000); AID 463190;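 active = inhibition of at least 40%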;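 note: mutant grown at 25 °C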
tim23-1 inh = growth inhibitors of tim23-1 mutant yeast | S. cerevisiae tim23-1 growth, BacTiter-Glo luminescence, 24 h | inhibition, % at 20 µM | actives 1.3% (n = 330,000) | AID 463212;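 active = growth inhibition of the mutant yeast at or above 50%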;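 note: temperature-sensitive mutant grown at 25 °C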
NALP1 yeast inh = blocks the NALP1 inflammasome reconstituted in yeast; S. cerevisiae NALP1/ASC/caspase-1 growth, X-gal OD620, 72 h; inhibition, % at 10 µM; actives 0.61% (n = 280,000); in the data active = inhibition mostly above about 24%, no sharp cut-off; inactive = mostly below about 32%
NLRP3 yeast inh = blocks the NALP3 inflammasome reconstituted in yeast; Yeast reconstituted NLRP3/ASC/caspase-1, beta-gal luminescence, 24 h; inhibition, % at 10 µM; actives 0.39% (n = 330,000);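 active = inhibition of 50% or more; inactive = inhibition below 50%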
tim10-1 conf = confirmation of tim10-1 mutant yeast growth inhibitors; actives 56% (n = 7,400); inhibition, % at 20 µM; S. cerevisiae tim10-1 ts strain growth, BacTiter-Glo, 24 h; shares compounds with tim10-1 inh;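 active = inhibition of yeast growth at or above a set limit in either of two repeat tests at 20 µM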;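 note: tim10-1 mutant grown at permissive 25 °C to find synthetic lethal compounds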
A number is an active result; i = inactive; nt = not tested or not shown. Only some compounds are listed: those with a hit (about 4.1% of all), similar ones and a draw of the others.

SMILES	TIM10 inh	PfHsp90 yeast 2	tim10-1 inh	tim23-1 inh	NALP1 yeast inh	NLRP3 yeast inh	tim10-1 conf
CCCCS/C(=C(/C#N)C(N)=O)c1cc2c([nH]1)CCCC2	i	nt	44.9	i	i	i	37.8
COc1ccc2c(c1)/C(=N/OC(=O)c1cccs1)CCC2	i	i	52.2	i	i	i	41.0
CC(NC(=O)c1ccc(Cl)cc1)c1nnc(SCC(=O)NC2=NCCS2)n1C (centres undefined)	i	i	i	i	i	i	nt
Cc1cccc(C(=O)OCC(=O)N(CC(C)C)c2c(N)n(Cc3ccccc3)c(=O)[nH]c2=O)c1C	i	nt	i	i	nt	i	nt
S=c1[nH]nc(CCc2ccccc2)n1Cc1ccccc1	i	i	i	i	i	i	nt
CCC(C)[C@H](NC(=O)c1cc2cc(Cl)ccc2n1C)C(=O)N1CCC[C@H]1C(=O)O (some centres undefined)	i	i	i	i	i	i	nt
Cc1ccc2sc(N(CCCN(C)C)C(=O)c3ccc(S(=O)(=O)N(C)Cc4ccccc4)cc3)nc2c1C	i	i	54	i	nt	i	i
COc1cccc(N(C(=O)c2nc3nccc(C)n3n2)c2nc3ccccc3s2)c1	i	i	48	i	i	i	i
CCN(CC)C(=O)C1CCN(S(=O)(=O)c2c(C)noc2/C=C/c2cccc(C)c2)CC1	i	i	41	i	i	i	i
O=C(Nc1ccccc1C(=O)N1CCN(c2cccc(Cl)c2)CC1)C1=CSCCO1	i	i	i	i	i	i	nt
CC1CCCN(S(=O)(=O)c2ccc(C(=O)Nc3nnc(-c4ccccc4Cl)o3)cc2)C1 (centres undefined)	i	i	41.7	i	i	i	i
CCc1ccc(CNC(=O)c2cc3c(C)nc4ccccc4c3o2)cc1	i	i	43	i	i	i	i
CC1(c2ccc(OC(F)F)cc2)NC(=O)N(CC(=O)Nc2cccc(F)c2)C1=O (centres undefined)	i	i	i	i	i	i	nt
COc1ccc(-c2cc(-c3ccc(O)cc3)nc(N)c2C#N)cc1	i	i	i	i	i	i	nt
CC(C(=O)N1CCN(c2ccc(Cl)cc2)CC1)c1ncc(C(F)(F)F)cc1Cl (centres undefined)	i	i	43	i	i	i	i
Cc1cc([N+](=O)[O-])c2ccccc2c1NS(=O)(=O)c1ccccc1	nt	i	nt	nt	nt	nt	nt
CC(=O)Nc1ccc(SCc2csc(C)n2)cc1	i	i	i	i	i	i	nt
Cc1nn(-c2cccc(Cl)c2)c2c1C(c1cccnc1)C(C#N)=C(N)O2 (centres undefined)	i	i	41	i	i	i	31
S=C(c1ccc(N2CCCC2)c(Br)c1)N1CCCCC1	i	i	45	i	i	i	i
CCOC(=O)C1CCCN(C(=O)/C=C/c2ccc(Cl)cc2)C1 (centres undefined)	i	i	41.4	i	i	i	i
COc1ccccc1N1CCN(C(=O)C(=O)c2cn(CC(=O)N3CCOCC3)c3ccccc23)CC1	i	i	i	i	i	i	nt
CSc1ccc(S(=O)(=O)NCc2ccccc2C)cc1	i	i	47.3	i	i	i	i
O=C(Oc1ccc(C(=S)N2CCOCC2)cc1)c1ccccc1[N+](=O)[O-]	i	i	41.6	i	i	i	36.6
O=C(NCc1ccc2c(c1)OCO2)NC12CC3CC(CC(C3)C1)C2	i	i	41	i	i	i	30
CSc1nc(-c2ccco2)nn1C(=O)c1ccc(C)cc1	i	nt	i	i	i	i	nt
SMILES	TIM10 inh	PfHsp90 yeast 2	tim10-1 inh	tim23-1 inh	NALP1 yeast inh	NLRP3 yeast inh	tim10-1 conf
CCOc1ccc(Nc2nc(N)nc(CSC(=S)N3CCN(c4ccccc4)CC3)n2)cc1	i	i	i	i	nt	i	nt
CCn1c(=O)c(C(=O)NNC(=O)c2cccc(Cl)c2)c(O)c2ccccc21	i	i	46	i	i	i	51
COc1ccc(N2CCN(C(=O)NC34CC5CC(CC(C5)C3)C4)CC2)cc1	i	i	48	i	i	i	i
O=C(COC(=O)c1ccc(-c2ccc([N+](=O)[O-])cc2)o1)NC(=O)NC1CCCCC1	i	i	42	i	i	i	i
O=C(NCCN1C(=O)S/C(=C/c2cccnc2)C1=O)c1cccs1	i	i	44	i	nt	i	i
CC(C)Cn1c(=O)c2c(nc3n2CCCN3Cc2ccccc2)n(C)c1=O	i	i	42	i	i	i	i
CC(=O)Nc1cccc(C(=O)OCc2csc(CC(=O)Nc3ccccc3C)n2)c1	i	i	i	i	nt	i	nt
CCOc1cccc2sc(N(CCN(CC)CC)C(=O)c3ccc(S(=O)(=O)N4CCCCC4)cc3)nc12	i	i	48	i	i	i	i
O=S(=O)(Nc1ccc(S(=O)(=O)Nc2ccccc2)cc1)c1ccccc1	i	i	i	i	i	i	nt
Cc1cccc(-c2ccc3c(c2)C2CC3CCN2)c1 (centres undefined)	nt	i	nt	nt	nt	nt	nt
CCc1ccc(/C=C/c2c([N+](=O)[O-])c(=O)n(C)c(=O)n2C)cc1	i	i	40	i	i	i	35
CC(=O)c1cccc(NC(=S)NC(=O)Cc2ccccc2)c1	i	i	46	i	i	i	i
CCOc1cccc(/C=N/Nc2ccc(S(=O)(=O)N(CC)CC)cn2)c1O	i	i	40.9	i	i	i	i
Cc1ccc(OC(=O)CCNC(=O)c2ccccc2Cl)c(Br)c1	i	i	i	i	nt	i	nt
COc1ccc2c(c1)CC/C(=C\c1ccc(OC)c(Cn3nc(C)cc3C)c1)C2=O	i	nt	40.1	i	i	i	i
Cc1ccc(C(=O)N2CCC3(CC2)Oc2ccc(F)cc2C(=O)C32CC(c3ccc(Cl)cc3)=NO2)s1 (centres undefined)	i	nt	51	i	i	i	33
COc1ccc(-c2nnc3sc(-c4ccco4)nn23)cc1OC	i	i	i	i	i	i	nt
COc1cccc(-c2nc(CS(=O)(=O)CC(=O)Nc3ccccc3Cl)c(C)o2)c1	i	i	i	i	i	i	nt
CCC1Nc2ncnc(N3CCCCC3)c2N(Cc2ccc(Cl)cc2)C1=O (centres undefined)	i	i	i	i	nt	i	nt
CCn1c(=O)c(C(=O)Nn2c(C)nc3ccccc3c2=O)c(O)c2ccccc21	i	nt	43	i	i	i	i
Cc1nnc(NS(=O)(=O)c2ccc(N=Nc3ccc(N)nc3N)cc2)s1	nt	i	nt	nt	nt	nt	nt
Fc1ccc(NC(=S)N2CCc3ccccc3C2)c(F)c1	i	i	i	i	i	i	nt
CC(C)=CCc1c(O)ccc2c1OC(c1ccc(O)c(O)c1)CC2=O (centres undefined)	i	i	i	i	i	i	nt
Cc1nc2c(-c3ccc(F)cc3)c(C)nn2c(N2CCOCC2)c1C	i	i	45	i	i	i	i
COCCn1c(=NC(=O)c2cc(-c3cccs3)nc3ccccc23)sc2cc(S(N)(=O)=O)ccc21	i	i	i	i	i	i	30
CN(CCCC(=O)O)c1ccc(N=Nc2ccc([N+](=O)[O-])cc2)cc1	i	i	54	i	nt	i	45
